Most compounds without a hit are left out; they make up all but 11% or so of the library.
FLuc inh – inhibitors of firefly (Photinus pyralis) luciferase. P08659. purified P. pyralis luciferase, luminescence, biochemical. Potency, µM (series often up to 115 µM), most hits filed as inhibitors. hit rate 2.5% among 76,000. AID 1347043; further: nearly all actives have a fitted effect of over 65% in size
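Purified 10nM P. pyralis luciferase with 10uM D-luciferin and 10uM ATP in 50mM Tris acetate pH 7.5, 10mM Mg acetate, 0.01% Tween-20, 0.05% BSA. qHTS titration; luminescence read by CCD imager.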
HEK cytotox – HEK 293 cell cytotoxicity; HEK 293 viability, ATP luminescence (CellTiter-Glo), 48-72 h; Potency, µM (highest dose often 115 µM), for the others: at the top dose activity change, negative = cytotoxicity, hits mostly inhibitors; hit rate 6.6% among 94,000; AID 1345083; further: nearly all actives have a fitted effect of over 60% in size
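ATP-coupled CellTiter-Glo luminescence served as viability read-out, recorded 10 min after reagent addition at room temperature. HEK 293 cells, 250 cells/well, had been incubated with pintool-transferred compound for 48 or 72 hr at 37 degree Celsius.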
NPR1 antag – antagonists of human natriuretic peptide receptor Npr1 | Potency, µM (doses to about 46.3 µM), for the others: at the top dose activity change, negative = inhibition, hits mostly inhibitors | hit rate 1.6% among 76,000 | HEK293 hNpr1 GloSensor cGMP, ANP-stimulated luminescence | P16066; calls by dose curve; further: nearly all actives have a fitted effect of over 60% in size
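HEK293 cells stably expressing human Npr1 and cGMP GloSensor pGS-40F, loaded 2 h with 2% GloSensor reagent, given compound 30 min at room temperature. Luminescence read before and 20 min after 0.1 nM hNppA.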
NIH3T3 tox – NIH 3T3 cell cytotoxicity. hit rate 4.3% among 94,000. AID 1345082. NIH 3T3 viability, CellTiter-Glo ATP luminescence, 48-72 h. Potency, µM (series often up to 96.7 µM), for the others: top-dose activity change, negative = cytotoxicity, usual class: inhibitors; further: nearly all actives have a fitted effect of over 55% in size
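Mouse fibroblast NIH 3T3 cells, 400 per well, received compound via pintool and were incubated for 48 or 72 hr prior to CellTiter-Glo ATP luminescence measurement.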
* marks the source's active call; other numbers are inactive results; [ ] = dose if it differs, or a comment. Unless noted, the call rests on the fitted dose curve; in most records, active means well fitted curve in the direction sought with a large enough effect; inconclusive means small, poorly fitted or top-dose-only effect, or another doubt; inactive means no such curve, though single readings can be large; an effect the other way counts as inactive or inconclusive. On the % scale 0 is the no-effect control and ±100 the full control effect; potency means the concentration at half of the fitted maximal effect.

Results for COc1nc2nc(CC3CC3)n(C)c2cc1-c1ccc(N2CCOCC2)cc1 ?
FLuc inh: inactive; HEK cytotox: inconclusive; NPR1 antag: -26%[70.6 µM]; NIH3T3 tox: inconclusive

What do the screens show for `COC(=O)c1ccccc1Nc1nc(-c2ccccc2)no1`?
FLuc inh: 14µM*; HEK cytotox: 10%; NPR1 antag: -9%; NIH3T3 tox: inactive

Results for F[C@@H]1CN(Cc2ccnc3ccccc23)C[C@@H]1OCc1nc2ncccc2[nH]1 ?
FLuc inh: inactive; HEK cytotox: inconclusive; NPR1 antag: -2%[70.6 µM]; NIH3T3 tox: inconclusive

How did CCOC(=O)NC1CCN(c2ccc3nnc(C4CC4)n3n2)CC1 do in these assays?
HEK cytotox: inactive; NIH3T3 tox: -16%

What do the screens show for `COc1ccc(C(=O)N[C@H]2C[C@@H](Cc3cc(COc4ccccc4)on3)C2(C)C)cc1`?
FLuc inh: inactive; HEK cytotox: inconclusive; NPR1 antag: inconclusive; NIH3T3 tox: 28µM*

What do the screens show for `Cn1c(=O)n([C@H]2CCCN(C(=O)Nc3ccc4c(c3)OCCO4)C2)c2ncccc21`?
FLuc inh: inactive; HEK cytotox: -10%; NPR1 antag: -4%; NIH3T3 tox: -20%

How did CCOc1cccc(CNC(=O)c2noc(-c3ccc(F)cc3)n2)c1 do in these assays?
FLuc inh: inactive; HEK cytotox: inconclusive; NPR1 antag: 2%; NIH3T3 tox: inconclusive

What do the screens show for `COC(=O)[C@@H]1Cc2c([nH]c3ccccc23)[C@H]2C[C@@H](NCCO)C[C@@H](c3ccccc3F)N21`?
FLuc inh: inactive; HEK cytotox: 40µM*; NPR1 antag: -15%[70.6 µM]; NIH3T3 tox: 28µM*

How did O=C(C1CCCN1C(=O)c1cccc(Cl)c1)N1CCC(N2Cc3ccccc3C2=O)CC1 (stereo not drawn) do in these assays?
HEK cytotox: inconclusive; NIH3T3 tox: -20%

How did Cc1cc(=O)n(CC(=O)NCc2ccccc2Br)c(N2CCc3ccccc3C2)n1 do in these assays?
FLuc inh: inactive; HEK cytotox: 40µM*; NPR1 antag: -6%; NIH3T3 tox: inconclusive

How did COCCNC(=O)CCCN1C(=O)COc2ccc(C(=O)COc3ccc(F)c(Cl)c3)cc21 do in these assays?
FLuc inh: inactive; HEK cytotox: inconclusive; NPR1 antag: -3%; NIH3T3 tox: inconclusive

What do the screens show for `O=C(Nc1cccn2nc(C3CCC3)nc12)c1ccccn1`?
FLuc inh: inactive; HEK cytotox: inconclusive; NPR1 antag: -20%; NIH3T3 tox: 8.9µM*

How did N#Cc1ccc(C(=O)N2C[C@@H]3C[C@H](C2)c2c(/C=C/c4ccc(Cl)cc4)ccc(=O)n2C3)cc1 do in these assays?
FLuc inh: inactive; HEK cytotox: 1%; NPR1 antag: -2%; NIH3T3 tox: inactive

What do the screens show for `Cc1nc2c(c(-c3ccc(Cl)cc3)n1)CN([S+](=O)([O-])c1ccsc1)CC2`?
FLuc inh: inactive; HEK cytotox: -28%; NPR1 antag: 12%; NIH3T3 tox: 22µM*

Results for CCN1C(=O)C2(CCN(S(=O)(=O)c3ccc(Cl)cc3C)CC2)c2ccccc21 ?
FLuc inh: inactive; HEK cytotox: 10µM*; NPR1 antag: -19%; NIH3T3 tox: inconclusive

Results for Cc1ccc(NC(=O)N2CCC(CCNC(=O)C(C)C)CC2)cc1F ?
FLuc inh: inconclusive; HEK cytotox: -6%; NPR1 antag: 4%; NIH3T3 tox: -6%

How did COc1cccc(CN2CCC[C@@H](O)[C@H](NC(=O)c3ccc(OCc4ccccc4)cc3)C2)c1 do in these assays?
FLuc inh: inactive; HEK cytotox: inconclusive; NPR1 antag: -15%; NIH3T3 tox: 35µM*

Results for Cc1cccc(N2CCN(C(=O)c3noc(-c4ccc5c(c4)OCO5)n3)CC2)c1 ?
FLuc inh: 22µM*; HEK cytotox: inconclusive; NPR1 antag: -1%; NIH3T3 tox: inconclusive

What do the screens show for `CCCc1ccc(S(=O)(=O)N2CCC(c3c[nH]c4c(C)cccc34)CC2)cc1`?
FLuc inh: inactive; HEK cytotox: 50µM*; NPR1 antag: -2%; NIH3T3 tox: inconclusive

How did CN(CC1CCOCC1)C(=O)CCCc1ccccc1 do in these assays?
FLuc inh: 40µM*; HEK cytotox: 2%; NPR1 antag: -1%; NIH3T3 tox: -5%

What do the screens show for `N#Cc1cccc(-c2c(C(=O)NCc3ccc(Cl)cc3)nc3sccn23)c1`?
HEK cytotox: inconclusive; NIH3T3 tox: 35µM*

What do the screens show for `COc1ccccc1-c1nc(C(=O)NC2CC2)n2ccncc12`?
FLuc inh: inactive; HEK cytotox: inconclusive; NPR1 antag: -22%[70.6 µM]; NIH3T3 tox: 56µM*

How did Cc1noc(C)c1-c1cc2cc(CNC3CC3)oc2c(NC2CCN(C)CC2)n1 do in these assays?
FLuc inh: inactive; HEK cytotox: 40µM*; NPR1 antag: -2%[70.6 µM]; NIH3T3 tox: inconclusive

What do the screens show for `Cc1nn(-c2ccc(F)cc2)c(Oc2ccccc2F)c1CCC(=O)NCc1ccco1`?
FLuc inh: inactive; HEK cytotox: inconclusive; NPR1 antag: -19%; NIH3T3 tox: 35µM*

What do the screens show for `COc1ccccc1Nc1ccnc(N2CCCC(C(=O)NCc3cccc(F)c3)C2)n1` (stereo not drawn)?
HEK cytotox: 11µM*; NIH3T3 tox: 13µM*

What do the screens show for `CN(C)C[C@@H]1CN(Cc2ccccn2)C[C@H]1NC(=O)c1ccc(Cl)s1`?
FLuc inh: inactive; HEK cytotox: 79µM*; NPR1 antag: -1%; NIH3T3 tox: -9%

How did Cn1cc(CN2CCN(C(=O)c3c[nH]c4ccccc34)CC2)ccc1=O do in these assays?
FLuc inh: 32µM*; HEK cytotox: -30%; NPR1 antag: -2%; NIH3T3 tox: -16%

Results for C#CCNC(=O)C[C@@H]1c2nc(NC(=O)c3ccc(C(C)(C)C)cc3)sc2C[C@@H]2[C@](C)(CO)[C@H](O)CC[C@]21C ?
FLuc inh: 35µM*; HEK cytotox: inconclusive; NPR1 antag: -9%; NIH3T3 tox: 32µM*

How did Cc1cc(C(=O)NCC23CCCC=C2NC(=O)CC3)n(C)n1 (stereo not drawn) do in these assays?
FLuc inh: inactive; HEK cytotox: -1%; NPR1 antag: -4%; NIH3T3 tox: -16%

Results for COc1ccc(NC(=O)O[C@@H]2CO[C@H]3[C@@H]2OC[C@@H]3Nc2nccc(-c3cccc(C#N)c3)n2)cc1 ?
FLuc inh: inactive; HEK cytotox: -26%; NPR1 antag: -1%; NIH3T3 tox: -14%

What do the screens show for `O=C1[C@@H]2C[C@@H](O)CN2C2(CN(Cc3cccc(F)c3)C2)C(=O)N1Cc1ccccc1`?
FLuc inh: inactive; HEK cytotox: -6%[172 µM]; NPR1 antag: 0%[70.6 µM]; NIH3T3 tox: -20%[174 µM]

Screening data from PubChem.
